The list is not random: actives were taken first. Their share in the collection is about 1.8%.
Vif-A3G inh: inhibitors of Vif-APOBEC3G interaction; Q9HC16; HeLa A3G-eYFP + Vif (tagged APOBEC3G with the HIV-1 protein that degrades it), YFP fluorescence, overnight; Potency, µM (series often up to 46.1 µM), for inactives: at the highest dose activity, negative = active, usual class: inhibitors; actives 0.076% (n = 410,000); AID 602310; also: % is scaled to controls: 0 for no effect and ±100 for the full control effect; nearly all actives have a fitted effect of over 60% in size
Target sequence (Q9HC16 whole entry, looked up): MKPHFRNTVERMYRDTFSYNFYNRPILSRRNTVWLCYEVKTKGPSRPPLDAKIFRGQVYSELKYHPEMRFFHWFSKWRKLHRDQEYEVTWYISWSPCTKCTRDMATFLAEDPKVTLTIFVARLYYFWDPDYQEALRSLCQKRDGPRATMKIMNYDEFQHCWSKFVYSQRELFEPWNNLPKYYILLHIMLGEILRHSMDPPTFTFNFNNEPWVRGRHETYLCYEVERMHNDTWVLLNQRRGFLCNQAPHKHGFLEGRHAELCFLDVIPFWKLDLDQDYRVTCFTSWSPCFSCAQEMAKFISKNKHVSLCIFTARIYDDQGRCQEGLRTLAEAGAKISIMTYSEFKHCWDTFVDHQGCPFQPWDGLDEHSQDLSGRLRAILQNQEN
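Read-out is eYFP fluorescence (Ex 488/Em 500-530) from Vif-expressing HeLa A3G-eYFP cells; more signal means A3G escaped Vif-mediated degradation. Cells plated overnight, compound pinned in, incubated overnight at 37 deg C.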
TrxR1 substrate: rat thioredoxin reductase 1 substrate activity; actives 0.01% (n = 390,000); O89049; AID 588456; Potency, µM (highest dose often 114 µM), inactives show at the top dose activity change, negative = substrate turnover; purified TrxR1 substrate turnover, NADPH consumption readout; also: % is scaled to controls: 0 for no effect and ±100 for the full control effect; nearly all actives have a fitted effect of over 50% in size
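Rat TrxR1, dispensed at 90 nM, was prereduced with 400 uM NADPH (final) for 5 min at ~22 deg C, then incubated with compound 15 min before 400 uM selenite. A first-read NADPH fluorescence drop versus no-compound background flagged substrates.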
VDR inh: vitamin D3 receptor (human) inhibition; VDR-SRC2-3 peptide fluorescence polarization, 2 h; Potency, µM, for the others: max response, negative = inhibition, hits mostly inhibitors; AID 504847; P11473; actives 0.93% (n = 400,000); also: % is scaled to controls: 0 for no effect and ±100 for the full control effect
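Reagent solutions, kept cold and dark, are dispensed first; compounds are then pinned in at 23 nl, plates briefly spun, and incubated 2 h at ambient temperature. Inhibition of VDR–SRC2-3 peptide binding is read by fluorescence polarization.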
Vif-APOBEC3F blk: Vif-A3F binding inhibition. Potency, µM (titrated, usually from 46.1 µM), for the others: top-dose activity, negative = active. HeLa A3F-eYFP + Vif (tagged APOBEC3F with the HIV-1 protein that degrades it), YFP fluorescence increase. AID 602313. actives 0.2% (n = 390,000); also: % of control where 0% means no effect; nearly all actives have a fitted effect of over 65% in size
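HeLa cells stably expressing A3F-eYFP plus Vif, plated and incubated overnight at 37 deg C, then exposed to compounds overnight at 37 deg C. Blocked degradation read as raised yellow fluorescence (Ex 488/Em 500-530).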
rTrxR1 inhibitor: inhibitors of rat thioredoxin reductase 1 | O89049 | recombinant rTrxR1, NADPH fluorescence consumption, selenite substrate | Potency, µM (highest dose often 114 µM), without a hit: at the highest dose activity change, negative = inhibition, usual class: inhibitors | actives 1% (n = 390,000) | AID 588453; also: % is scaled to controls: 0 for no effect and ±100 for the full control effect; nearly all actives have a fitted effect of over 65% in size
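Rat TrxR1 (90 nM in the dispensed reagent) was pre-reduced with 400 uM NADPH for 5 min at room temperature, then incubated with compound for 15 min. After 400 uM selenite was added, NADPH fluorescence (Ex 340/Em 450 nm) was followed for 8 min.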
An asterisk follows results filed as active; u = inconclusive; x = no result given; [ ] = dose if it differs, or a comment. Calls follow the shape of the dose curve; as a rule, active = well fitted curve in the direction sought with a large enough effect; inconclusive = small, poorly fitted or top-dose-only effect, or another doubt; inactive = no such curve, though single readings can be large; an effect the other way counts as inactive or inconclusive. Potency is read from the fitted curve at half-maximal effect.

SMILES	Vif-A3G inh	TrxR1 substrate	VDR inh	Vif-APOBEC3F blk	rTrxR1 inhibitor
CCCCOc1ccc(CC(=O)N(C)O)cc1	4%	7%	x	x	13%
Cc1ccc(N=C2NC(=O)/C(=C/C=C/c3ccco3)S2)cc1	u	-5%	u	u	45µM*
Cc1ccc(-c2nc3ccccc3o2)cc1NC(=O)C(C)Oc1ccccc1 (centres undefined)	0%	8%	x	x	17%
COc1ccc(OCCCn2c(CCNC(=O)C3CCCCC3)nc3ccccc32)cc1	-3%	-6%	-13%	x	0%
O=C1C=C(Nc2ccccc2O)c2ccccc2C1=O	-27%	u	8%	0%	-6%
O=S1(=O)C=C(Sc2nc3ccccc3s2)c2ccccc21	u	0%[57.1 µM]	13µM*	-4%	2.5µM*
COC(=O)COc1ccc(C(C2C(=O)CC(C)(C)CC2=O)C2C(=O)CC(C)(C)CC2=O)cc1	2%	6%	50µM*	7%	u
Cc1ccc(NC(=O)Cn2ccn(-c3ccccc3)c(=O)c2=O)cc1	0%	-2%	-1%	1%	-2%
CCN=C1SC(C(=O)Nc2cccc(C)c2)CC(=O)N1CC (centres undefined)	1%	0%	-15%	5%	8%
O=C(NC(=C(Cl)Cl)S(=O)(=O)c1ccc(Cl)cc1)c1ccccc1	u	-14%	4%	-2%	45µM*
CC(C)(C)NC(=O)C(c1ccc(Cl)cc1)N(Cc1ccco1)C(=O)CCl (centres undefined)	-8%	4%	-18%	4%	13µM*
COc1ccccc1N1CCNC(C)C1=O (centres undefined)	0%	-11%	79µM*	-6%	-21%[57.1 µM]
CCOC(=O)c1nn(-c2ccc(F)cc2)c(=O)c(C#N)c1C	1%	-1%[57.1 µM]	-5%	-11%	0%[57.1 µM]
Cc1noc(/C=C/c2ccco2)c1S(=O)(=O)N1CCC(C(=O)N2CCc3ccccc3C2)CC1	7%	-8%	20%	-3%	50µM*
Oc1c(Cl)cc(Cl)c2c1NCCC2	-6%	-7%	32µM*	u	2.2µM*
O=C(/C=C/c1ccco1)NC(=S)Nc1ccccc1	u	-12%	u	u	45µM*
COc1ccc(CCNC(=O)CS(=O)Cc2nc(-c3ccccc3F)oc2C)cc1OC (centres undefined)	4%	24%	-20%	3%	50µM*
CS(=O)(=O)c1ccc(NC(=O)COc2ccccc2C(=O)Nc2ccccc2)cc1	-7%	-1%	x	x	12%
C[C@@H]1[C@H](c2ccccc2)OCCS(=O)(=O)N1Cc1ccc(F)cc1	-1%	-1%	x	x	8%
CC(=O)Nc1ccc(/C=C/c2nc3ccccc3s2)cc1	0%	-5%	x	x	7%
O=C(NNc1cccc(Cl)n1)Nc1ccc(Cl)cc1	1%	-2%	-12%	5%	2%
Cc1cc(Oc2ccccc2)nc(C#N)n1	x	3%	x	x	8%
CN(C)/C=C1\C=Cc2ccccc21	-3%	-5%	x	x	2.2µM*
Cc1ccccc1Oc1nc2ccccn2c(=O)c1/C=C(\C#N)C(=O)Nc1c(C)n(C)n(-c2ccccc2)c1=O	0%	-6%	u	3%	-17%
Cc1cc(C)c2c(CC(=O)N(Cc3ccc(N(C)C)cc3)Cc3ccco3)coc2c1	3%	-11%	7%	1%	8%
SMILES	Vif-A3G inh	TrxR1 substrate	VDR inh	Vif-APOBEC3F blk	rTrxR1 inhibitor
COc1cccc(/C=C/c2nc3ccccc3nc2/C=C/c2cccc(OC)c2OC)c1OC	-2%	8%[0.0914 µM]	x	x	7%
Cc1ccc(C(=O)N/C(=C\c2ccc(-c3ccccc3[N+](=O)[O-])o2)C(=O)NCCCN2CCOCC2)cc1	4%	-7%	u	-7%	40µM*
CS(=O)(=O)c1ccc(Cn2c3c(c4cc(F)cc(F)c42)CCC[C@H]3CC(=O)O)cc1	x	x	25µM*	x	x
CCN1CCOC(=O)C1CC(=O)Nc1cc(C)cc(C)c1 (centres undefined)	-5%	-4%	-21%	-2%	11µM*
CCCc1nc2c(sc3nc4c(cc32)COC(C)(C)C4)c(=O)n1Cc1ccco1	1%	6%	2%	-12%	11µM*
CCOC(=O)Cc1ccc(NC(=O)N2CC(C)Oc3ccc(Cl)cc32)cc1 (centres undefined)	-2%	0%	5%	1%	2%
COc1cc(/C=C/c2cc[n+](C)c3ccccc23)cc(OC)c1OC	-5%	2%	x	x	-5%
O=C(Nc1ccccc1-c1nc2ccccc2[nH]1)c1ccc(S(=O)(=O)N2CCCCC2)cc1	2%	12%	4%	-3%	-3%
CC(=O)c1ccc(N2CCN(c3ncnc4c3nc3n4CCCC3)CC2)cc1	11%	-10%	12%	0%	-5%
Cc1ccc2nc(/C(C#N)=C/c3ccc(-c4cccc(Cl)c4)o3)[nH]c2c1	7.9µM*	1%	-8%	3.2µM*	7%
CCOc1cc(CNc2ccc(O)cc2)ccc1OCc1ccc(Cl)cc1	-6%	-8%	u	2%	50µM*
CCOC(=O)C1CCN(S(=O)(=O)c2ccc(CC)cc2)CC1	1%	8%[57.1 µM]	40µM*	-12%	-3%[57.1 µM]
COc1ccc([C@@H]2CC(=O)c3c(O)cc(O[C@@H]4O[C@H](CO[C@@H]5O[C@@H](C)[C@H](O)[C@@H](O)[C@H]5O)[C@@H](O)[C@H](O)[C@H]4O)cc3O2)cc1	x	x	4%	x	x
CCC(=O)NC[C@H](Cc1ccc(OCCc2nc(-c3ccccc3)oc2C)cc1)N/C(C)=C\C(=O)c1ccc(C(F)(F)F)cc1	x	x	0%	x	x
CC(=O)c1cccc(Nc2cc(C)nc3nc(-c4ccccc4C)nn23)c1	0%	-10%	5%	6%	0%
O=C(CSc1nnc(-c2ccncc2)n1Cc1ccco1)c1ccc(Cl)cc1	2%	8%	u	-4%	32µM*
CCC1CCCCN1C(=O)CSc1nc2ncccc2[nH]1 (centres undefined)	0%	-2%	u	4%	50µM*
Cc1ccc(C(=O)Nc2nc(=O)n(C(=O)CC(C)C)s2)cc1	0%	-9%	u	-11%	6%
CCOC(=O)CSc1nc2c(sc(=S)n2-c2ccccc2OC)c(=O)n1-c1ccccc1OC	0%	10%[57.1 µM]	-9%	0%	9%[57.1 µM]
CC(=O)c1ccc(Sc2nnc(C)s2)c([N+](=O)[O-])c1	0%	0%	2%	0%	u
COc1ccc(-c2cc(-c3ccccc3)c(C#N)c(SCC(O)CS(=O)(=O)Cc3ccc(Cl)cc3)n2)cc1 (centres undefined)	-1%	27%	3%	3%	17%

Assay outcomes: PubChem, National Center for Advancing Translational Sciences (NCATS)
